In PubChem BioAssay (EPA / NIEHS):
Results filed as inconclusive are left out. Active and inactive are the calls of the source. The calls were made as follows: active = hit-call score of the fitted dose curve at least 0.9, where 1 is the maximum; inconclusive = response in the unintended direction; inactive = score below 0.9.

Columns and labels:
[1] = biological target: rabbit Imidazoline 2 Central (I2C), CKB (gene 100009085) (UniProt P00567); experiment: NVS_ENZ_rabI2C: NovaScreen (NVS) Enzymatic Assay for rabbit Imidazoline 2 Central (I2C) (AID 2283228)
Chain of rabbit Imidazoline 2 Central (I2C), CKB (gene 100009085) (P00567 whole entry, looked up): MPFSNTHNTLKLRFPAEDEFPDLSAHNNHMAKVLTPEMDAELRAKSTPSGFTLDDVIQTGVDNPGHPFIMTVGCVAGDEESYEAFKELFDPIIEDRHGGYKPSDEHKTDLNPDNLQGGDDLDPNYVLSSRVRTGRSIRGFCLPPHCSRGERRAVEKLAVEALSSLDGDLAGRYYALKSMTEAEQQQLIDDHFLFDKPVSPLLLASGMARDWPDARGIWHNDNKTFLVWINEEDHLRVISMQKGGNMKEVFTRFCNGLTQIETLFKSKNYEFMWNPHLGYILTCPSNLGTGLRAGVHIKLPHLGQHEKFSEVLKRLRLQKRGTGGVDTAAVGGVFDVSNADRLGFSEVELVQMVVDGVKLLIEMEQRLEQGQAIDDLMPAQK
How it was run: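 Rabbit brain membranes, cell-free; readout by filter-based scintillation counting 1.5 hours after dosing, loss of signal vs DMSO. Initial duplicate test at 25 uM, then concentration-response with 50 uM top concentration.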

[2] = biological target: human Vascular Endothelial Growth Factor Receptor 2 (VEGFR2), KDR (gene 3791) (UniProt P35968); experiment: NVS_ENZ_hVEGFR2: NovaScreen (NVS) Enzymatic Assay for human Vascular Endothelial Growth Factor Receptor 2 (VEGFR2) (AID 2283230)
Chain of human Vascular Endothelial Growth Factor Receptor 2 (VEGFR2), KDR (gene 3791) (P35968 whole entry, looked up): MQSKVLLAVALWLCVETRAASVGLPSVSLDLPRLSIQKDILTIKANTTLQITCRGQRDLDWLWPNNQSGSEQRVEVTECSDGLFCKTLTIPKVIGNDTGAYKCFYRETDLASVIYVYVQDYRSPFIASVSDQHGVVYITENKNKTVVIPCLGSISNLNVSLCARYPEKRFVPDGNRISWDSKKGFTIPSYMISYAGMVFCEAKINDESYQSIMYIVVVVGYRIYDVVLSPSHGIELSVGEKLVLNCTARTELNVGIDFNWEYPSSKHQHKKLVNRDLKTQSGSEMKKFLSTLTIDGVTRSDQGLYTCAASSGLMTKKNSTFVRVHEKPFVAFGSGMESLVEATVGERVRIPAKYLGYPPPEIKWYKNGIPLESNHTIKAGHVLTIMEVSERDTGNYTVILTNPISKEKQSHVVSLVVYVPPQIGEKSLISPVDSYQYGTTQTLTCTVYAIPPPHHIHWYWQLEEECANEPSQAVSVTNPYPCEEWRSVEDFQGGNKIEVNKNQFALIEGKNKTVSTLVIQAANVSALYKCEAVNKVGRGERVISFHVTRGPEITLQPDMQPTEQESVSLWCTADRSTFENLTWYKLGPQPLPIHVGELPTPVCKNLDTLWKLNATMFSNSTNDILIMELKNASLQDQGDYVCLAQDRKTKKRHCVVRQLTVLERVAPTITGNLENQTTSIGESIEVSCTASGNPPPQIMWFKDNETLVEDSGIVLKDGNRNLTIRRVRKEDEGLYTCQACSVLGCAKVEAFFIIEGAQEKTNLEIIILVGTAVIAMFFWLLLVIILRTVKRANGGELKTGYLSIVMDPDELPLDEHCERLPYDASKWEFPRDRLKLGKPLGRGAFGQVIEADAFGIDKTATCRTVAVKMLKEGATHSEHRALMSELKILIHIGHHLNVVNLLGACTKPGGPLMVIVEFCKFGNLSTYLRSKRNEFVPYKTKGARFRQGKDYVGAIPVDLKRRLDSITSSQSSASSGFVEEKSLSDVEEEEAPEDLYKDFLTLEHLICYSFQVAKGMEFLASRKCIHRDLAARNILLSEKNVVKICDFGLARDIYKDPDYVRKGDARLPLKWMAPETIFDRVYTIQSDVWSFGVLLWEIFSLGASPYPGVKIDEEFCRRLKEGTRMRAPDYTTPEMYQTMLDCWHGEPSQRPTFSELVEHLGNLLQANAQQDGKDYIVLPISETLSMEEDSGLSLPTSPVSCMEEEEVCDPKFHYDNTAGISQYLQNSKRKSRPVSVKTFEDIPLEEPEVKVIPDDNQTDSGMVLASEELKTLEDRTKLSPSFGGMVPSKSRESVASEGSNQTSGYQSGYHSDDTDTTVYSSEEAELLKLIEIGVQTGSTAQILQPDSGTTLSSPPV
How it was run: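 Cell-free recombinant VEGFR2 kinase, fluorescent substrate with electrophoretic mobility-shift separation; read 1 h after dosing. Screened at 25 uM in duplicate, hits to concentration-response up to 50 uM; loss-of-signal versus DMSO.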

[3] = tested on: bovine Angiotensin II Receptor Type 2 (AT2), gene 407157; experiment: NVS_GPCR_bAT2: NovaScreen (NVS) G Protein-Coupled Receptor Assay for bovine Angiotensin II Receptor Type 2 (AT2) (AID 2283240)
How it was run: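 Radioligand displacement on bovine cerebellar membranes, 1 hour incubation, filter-based scintillation counting; loss of signal vs DMSO. Duplicate single-point screen at 25 uM, then concentration-response to 50 uM maximum.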

[4] = biological target: sheep Cyclooxygenase-2 (Cox2), PTGS2 (gene 443460) (UniProt P79208); experiment: NVS_ENZ_oCOX2: NovaScreen (NVS) Enzymatic Assay for sheep Cyclooxygenase-2 (Cox2) (AID 2283231)
Chain of sheep Cyclooxygenase-2 (Cox2), PTGS2 (gene 443460) (P79208 whole entry, looked up): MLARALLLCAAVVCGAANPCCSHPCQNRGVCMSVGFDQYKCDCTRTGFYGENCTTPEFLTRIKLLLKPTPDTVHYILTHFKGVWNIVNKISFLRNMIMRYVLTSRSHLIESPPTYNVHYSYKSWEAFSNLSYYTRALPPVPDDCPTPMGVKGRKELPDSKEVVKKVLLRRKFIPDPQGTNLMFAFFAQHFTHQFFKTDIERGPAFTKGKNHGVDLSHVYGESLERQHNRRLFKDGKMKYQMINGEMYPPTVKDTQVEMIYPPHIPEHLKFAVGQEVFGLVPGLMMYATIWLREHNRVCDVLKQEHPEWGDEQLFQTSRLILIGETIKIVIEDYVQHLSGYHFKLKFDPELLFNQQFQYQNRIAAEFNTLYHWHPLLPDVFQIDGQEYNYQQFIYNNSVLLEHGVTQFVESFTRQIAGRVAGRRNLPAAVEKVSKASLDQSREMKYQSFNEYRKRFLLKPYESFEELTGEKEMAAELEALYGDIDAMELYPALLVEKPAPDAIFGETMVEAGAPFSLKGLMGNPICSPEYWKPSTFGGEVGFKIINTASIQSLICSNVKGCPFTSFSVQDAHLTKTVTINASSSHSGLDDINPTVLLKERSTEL
Experimental: NVS_ENZ_oCOX2 is a biochemical, single-readout assay that uses extracted gene-proteins from Ovine placenta in a tissue-based cell-free assay. Measurements were taken 0.66 hour after chemical dosing in a 96-well plate.NVS_ENZ_oCOX2 is one of one assay component(s) measured or calculated from the NVS_ENZ_oCOX2 assay. It is designed to make measurements of enzyme activity, a form of enzyme reporter, as detected with absorbance signals by Colorimetric technology.Data from the assay component NVS_ENZ_oCOX2 was analyzed into 1 assay endpoint. This assay endpoint, NVS_ENZ_oCOX2, was analyzed in the positive analysis fitting direction relative to DMSO as the negative control and baseline of activity. Using a type of enzyme reporter, loss-of-signal activity can be used to understand changes in the enzymatic activity as they relate to the gene PTGS2. Furthermore, this assay endpoint can be referred to as a primary readout, because this assay has produced multiple assay endpoints where this one serves a enzymatic activity function. To generalize the intended target to other relatable targets, this assay endpoint is annotated to the oxidoreductase intended target family, where the subfamily is cyclooxygenase.
(§1) Binding assays used specific radioligands (tritiated, iodinated) with non-radioactive competitive displacement ligands in agonist or antagonist protocols (as indicated) and various reference compounds and inhibitors to titrate specific binding to receptors and transporters. Most enzyme assays (CYPs, kinases, phosphatases, proteases, HDACs) used recombinant protein and specific substrates (fluorescence mostly, some colorimetric and radioactive) and inhibitors, followed by a biochemical separation of substrate and product. All assays for the biochemical HTS were initially run in duplicate at a single concentration (10 uM for CYP450 assays and 25 uM for all others). Assay-chemical combinations meeting a pre-defined threshold (e.g., 30% inhibition and other criteria defined below) were then run in singleton concentration-response format with maximum concentration of 20 uM for CYPs and 50 uM for all others. Each assay was run with positive and negative controls, and concurrent controls on every plate. The follow-up (secondary) screen tested active chemical-pairs in concentration series, as well as a few additional assays not tested in the primary screen, some selected negative inactives, and several cases re-run in the concentration series for confirmatory purposes.

[5] = biological target: rat Catechol-O-Methyl Transferase (COMT), Comt (gene 24267) (UniProt P22734); experiment: NVS_ENZ_rCOMT: NovaScreen (NVS) Enzymatic Assay for rat Catechol-O-Methyl Transferase (COMT) (AID 2283235)
Chain of rat Catechol-O-Methyl Transferase (COMT), Comt (gene 24267) (P22734 whole entry, looked up): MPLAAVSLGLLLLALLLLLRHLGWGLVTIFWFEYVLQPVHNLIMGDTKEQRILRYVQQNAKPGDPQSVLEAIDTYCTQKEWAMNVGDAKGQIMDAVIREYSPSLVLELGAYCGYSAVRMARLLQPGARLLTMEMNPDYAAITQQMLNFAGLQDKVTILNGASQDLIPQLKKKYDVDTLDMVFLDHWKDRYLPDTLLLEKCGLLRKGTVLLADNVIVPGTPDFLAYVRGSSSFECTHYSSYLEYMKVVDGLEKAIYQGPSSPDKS
How it was run: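 Cell-free enzyme activity with protein extracted from rat dorsal striatum, measured by HPLC with absorbance detection. Compounds screened at 25 uM in duplicate; actives then run in concentration-response up to 50 uM, loss of signal versus DMSO.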

[6] = biological target: sheep Cyclooxygenase-1 (Cox1), PTGS1 (gene 443551) (UniProt P05979); experiment: NVS_ENZ_oCOX1: NovaScreen (NVS) Enzymatic Assay for sheep Cyclooxygenase-1 (Cox1) (AID 2283239);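 also: actives reduce cyclooxygenase activity so potencies are for inhibitors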
Chain of sheep Cyclooxygenase-1 (Cox1), PTGS1 (gene 443551) (P05979 whole entry, looked up): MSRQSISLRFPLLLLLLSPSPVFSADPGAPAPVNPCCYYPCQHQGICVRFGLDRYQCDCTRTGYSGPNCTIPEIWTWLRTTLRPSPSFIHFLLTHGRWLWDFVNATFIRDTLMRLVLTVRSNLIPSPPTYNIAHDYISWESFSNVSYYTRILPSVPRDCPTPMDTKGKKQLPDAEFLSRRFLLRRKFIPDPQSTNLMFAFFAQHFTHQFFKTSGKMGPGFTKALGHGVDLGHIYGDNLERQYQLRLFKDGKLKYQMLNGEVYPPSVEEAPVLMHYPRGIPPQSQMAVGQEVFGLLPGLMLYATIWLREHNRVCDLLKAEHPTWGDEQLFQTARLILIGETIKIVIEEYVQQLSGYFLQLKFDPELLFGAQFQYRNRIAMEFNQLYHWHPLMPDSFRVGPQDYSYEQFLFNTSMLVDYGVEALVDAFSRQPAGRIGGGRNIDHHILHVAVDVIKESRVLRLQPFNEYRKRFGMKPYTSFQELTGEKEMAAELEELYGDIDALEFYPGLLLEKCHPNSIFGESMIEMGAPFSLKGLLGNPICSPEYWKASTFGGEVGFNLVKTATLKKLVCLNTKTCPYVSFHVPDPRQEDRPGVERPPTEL
How it was run: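 Colorimetric enzyme readout using sheep seminal-vesicle cyclooxygenase-1, measured 0.66 h post-dosing. Single-concentration duplicates at 25 uM first, then concentration series for actives, with DMSO as baseline and plate controls.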

[7] = biological target: bovine Dopamine Receptor (DR), Non-selective Binding, DRD1 (gene 281125) (UniProt Q95136); experiment: NVS_GPCR_bDR_NonSelective: NovaScreen (NVS) G Protein-Coupled Receptor Assay for bovine Dopamine Receptor (DR), Non-selective Binding (AID 2283241)
Chain of bovine Dopamine Receptor (DR), Non-selective Binding, DRD1 (gene 281125) (Q95136 whole entry, looked up): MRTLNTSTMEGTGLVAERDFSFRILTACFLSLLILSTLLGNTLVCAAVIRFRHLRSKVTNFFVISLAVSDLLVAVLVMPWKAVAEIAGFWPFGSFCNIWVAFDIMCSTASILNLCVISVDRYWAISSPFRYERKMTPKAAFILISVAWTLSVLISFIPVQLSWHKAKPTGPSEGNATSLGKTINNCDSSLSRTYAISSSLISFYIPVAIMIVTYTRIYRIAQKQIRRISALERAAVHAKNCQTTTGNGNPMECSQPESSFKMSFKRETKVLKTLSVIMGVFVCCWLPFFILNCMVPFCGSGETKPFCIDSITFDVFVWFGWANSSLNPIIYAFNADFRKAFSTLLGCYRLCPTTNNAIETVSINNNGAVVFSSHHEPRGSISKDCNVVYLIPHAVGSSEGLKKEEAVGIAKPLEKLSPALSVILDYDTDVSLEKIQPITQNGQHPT
How it was run: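 Bovine striatal membranes; radioligand displacement read by filtration and scintillation counting 1 h after dosing, loss of signal vs DMSO. Screened in duplicate at 25 uM, then concentration-response for hits.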

[8] = biological target: Adenosine receptor A1 (Bos taurus) (UniProt P28190); experiment: NVS_GPCR_bAdoR_NonSelective: NovaScreen (NVS) G Protein-Coupled Receptor Assay for bovine Adenosine Receptor (AdoR), Non-selective Binding (AID 2283244)
Chain of Adenosine receptor A1 (Bos taurus) (P28190 whole entry, looked up): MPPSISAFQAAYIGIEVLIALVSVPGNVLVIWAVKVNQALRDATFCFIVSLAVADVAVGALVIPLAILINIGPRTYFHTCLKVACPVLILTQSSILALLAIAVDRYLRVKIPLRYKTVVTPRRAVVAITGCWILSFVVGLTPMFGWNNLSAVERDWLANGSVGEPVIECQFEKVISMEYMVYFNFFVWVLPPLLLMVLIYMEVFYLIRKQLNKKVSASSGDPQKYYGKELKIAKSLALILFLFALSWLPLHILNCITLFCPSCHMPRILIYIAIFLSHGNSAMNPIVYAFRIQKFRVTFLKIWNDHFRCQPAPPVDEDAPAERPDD
Experimental: NVS_GPCR_bAdoR_NonSelective is a biochemical, single-readout assay that uses extracted gene-proteins from Bovine striatal membranes in a tissue-based cell-free assay. Measurements were taken 1 hour after chemical dosing in a 96-well plate.NVS_GPCR_bAdoR_NonSelective is one of one assay component(s) measured or calculated from the NVS_GPCR_bAdoR_NonSelective assay. It is designed to make measurements of radioligand binding, a form of binding reporter, as detected with scintillation counting signals by Filter-based radiodetection technology.Data from the assay component NVS_GPCR_bAdoR_NonSelective was analyzed into 1 assay endpoint. This assay endpoint, NVS_GPCR_bAdoR_NonSelective, was analyzed in the positive analysis fitting direction relative to DMSO as the negative control and baseline of activity. Using a type of binding reporter, loss-of-signal activity can be used to understand changes in the binding as they relate to the gene ADORA1. Furthermore, this assay endpoint can be referred to as a primary readout, because the performed assay has only produced 1 assay endpoint. To generalize the intended target to other relatable targets, this assay endpoint is annotated to the gpcr intended target family, where the subfamily is rhodopsin-like receptor.
as §1

[9] = biological target: rat Constitutive Nitric Oxide Synthase (CNOS), Nos1 (gene 24598) (UniProt P29476); experiment: NVS_ENZ_rCNOS: NovaScreen (NVS) Enzymatic Assay for rat Constitutive Nitric Oxide Synthase (CNOS) (AID 2283236)
Experimental: NVS_ENZ_rCNOS is a biochemical, single-readout assay that uses extracted gene-proteins from Rat brain membranes in a tissue-based cell-free assay. Measurements were taken 1 hour after chemical dosing in a 96-well plate.NVS_ENZ_rCNOS is one of one assay component(s) measured or calculated from the NVS_ENZ_rCNOS assay. It is designed to make measurements of enzyme activity, a form of enzyme reporter, as detected with scintillation counting signals by Filter-based radiodetection technology.Data from the assay component NVS_ENZ_rCNOS was analyzed into 1 assay endpoint. This assay endpoint, NVS_ENZ_rCNOS, was analyzed in the positive analysis fitting direction relative to DMSO as the negative control and baseline of activity. Using a type of enzyme reporter, loss-of-signal activity can be used to understand changes in the enzymatic activity as they relate to the gene Nos1. Furthermore, this assay endpoint can be referred to as a primary readout, because this assay has produced multiple assay endpoints where this one serves a enzymatic activity function. To generalize the intended target to other relatable targets, this assay endpoint is annotated to the oxidoreductase intended target family, where the subfamily is nitric oxide synthase. […]

## NCc1cccc(C2CCN(C(=O)c3ccc(C#Cc4ccccc4F)o3)CC2)c1
[1]
  AC50: 7.1 µM (active)

## O=C(Nc1ccc(Cl)cc1)Nc1ccc(Cl)c(Cl)c1
[2]
  outcome: inactive

## CCN(Cc1cccnc1)C(=O)c1cccc(Cl)c1[C@]1(C)C(=O)N(Cc2ccc(OC)cc2OC)c2ccc(Cl)cc21
[2]
  outcome: inactive

## O=C(O)Cn1c(=O)n(Cc2ccc(Br)cc2F)c(=O)c2ccc(Cl)cc21
[3]
  outcome: inactive

## CCCCCCCCOC(=O)c1cc(O)c(O)c(O)c1
[4]
  AC50: 18.3 µM (active)
[5]
  AC50: 2.54 µM (active)
[6]
  outcome: inactive

## CCCCCCCCCCCO
[2]
  outcome: inactive

## CN(C)C(=O)C1(N2CCCCC2)CCN(CC[C@@]2(c3ccc(Cl)c(Cl)c3)CN(C(=O)c3ccccc3)CCO2)CC1
[2]
  outcome: inactive
[7]
  AC50: 4.5 µM (active)

## CCCCCCCCCCCC[N+](C)(C)C
[1]
  AC50: 2.13 µM (active)

## CCCC(=O)OCCC(C)C
[1]
  outcome: inactive

## O=c1c(-c2ccc(O)cc2)coc2cc(O)cc(O)c12
[6]
  outcome: inactive
[8]
  AC50: 18.9 µM (active)

## CC1=CC(=O)/C(=C(/C)O)C(=O)O1
[4]
  outcome: inactive

## CN(C)c1ccc(C(=C2C=CC(=[N+](C)C)C=C2)c2ccc(N(C)C)cc2)cc1
[1]
  outcome: inactive
[2]
  AC50: 0.572 µM (active)
[8]
  AC50: 13.6 µM (active)

## CC1(C)NC(=O)N(c2ccc([N+](=O)[O-])c(C(F)(F)F)c2)C1=O
[8]
  AC50: 9.79 µM (active)

## COc1cc(C(=O)NC2CCN(C)CC2)ccc1Nc1ncc2c(n1)N(C1CCCC1)CC(F)(F)C(=O)N2C
[2]
  outcome: inactive
[4]
  AC50: 15.2 µM (active)
[3]
  AC50: 14 µM (active)
[7]
  AC50: 11.2 µM (active)

## CO[C@H]1/C=C/O[C@@]2(C)Oc3c(C)c(O)c4c(O)c(c(/C=N/N5CCN(C)CC5)c(O)c4c3C2=O)NC(=O)/C(C)=C\C=C\[C@H](C)[C@H](O)[C@@H](C)[C@@H](O)[C@@H](C)[C@H](OC(C)=O)[C@@H]1C
[4]
  AC50: 7.74 µM (active)
[6]
  AC50: 3.36 µM (active)

## CCCCCCCCCC(=O)O
[8]
  outcome: inactive

## CCN(CC)C(=O)c1cc(S(=O)(=O)Cc2ccccc2)c(N2CCC(c3ccccc3)CC2)cc1N(CC)CCN(C)C
[9]
  outcome: inactive
[7]
  AC50: 6.88 µM (active)
[8]
  outcome: inactive

## Cc1oc2c(NC(=O)c3c(Cl)cccc3Cl)cccc2c1C(C)(C)O
[1]
  outcome: inactive

## O=CCCCC=O
[4]
  AC50: 15.4 µM (active)
